Test results: article PMC7862700, “An all-to-all approach to the identification of sequence-specific readers for epigenetic DNA modifications on cytosine”

What was measured:
Assay in all cases: DAPPL (digital affinity profiling via proximity ligation, sequencing); 10 mM Tris-HCl pH 7.5, 50 mM NaCl, 1 mM DTT, 4% glycerol, room temperature, 30 min; GST-TFs on glutathione beads, 16-mer random dsDNA library, 0.1% formaldehyde crosslink after washing; high values mean tight binding
FEV = molecular target: T1, FEV (Homo sapiens, UniProt Q99581 1-238); conditions: protein: recombinant; tags: N-terminal GST; dsDNA, one strand shown
T1 sequence: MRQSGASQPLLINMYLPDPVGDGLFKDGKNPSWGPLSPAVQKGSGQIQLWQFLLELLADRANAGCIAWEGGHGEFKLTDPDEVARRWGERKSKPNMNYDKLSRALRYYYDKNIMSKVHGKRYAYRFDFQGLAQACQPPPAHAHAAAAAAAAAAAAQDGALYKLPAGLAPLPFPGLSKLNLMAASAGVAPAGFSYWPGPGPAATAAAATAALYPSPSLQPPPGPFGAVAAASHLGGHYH
How it was run: (§1)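 The binding signal reported is, for every hexamer, its read frequency for a factor over its read frequency for the tag-only sample. Reads came from pools of yeast-expressed, GST-fused human transcription factors on glutathione beads, barcoded with DNA and mixed with that sample, which were incubated with 200 nmole of a random double-stranded 16-mer DNA library in Tris/NaCl/DTT/glycerol buffer at room temperature for 30 min. After washing, the pools were crosslinked with 0.1% formaldehyde, proximity-ligated with BsaI/T4 ligase for 1 h at 37 °C, PCR-amplified and sequenced on an Illumina NextSeq500.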

ETV5 = ETV5 (Homo sapiens, UniProt P41161 1-510); conditions: protein: recombinant; tags: N-terminal GST; dsDNA, one strand shown
Chain of ETV5 (P41161 whole entry): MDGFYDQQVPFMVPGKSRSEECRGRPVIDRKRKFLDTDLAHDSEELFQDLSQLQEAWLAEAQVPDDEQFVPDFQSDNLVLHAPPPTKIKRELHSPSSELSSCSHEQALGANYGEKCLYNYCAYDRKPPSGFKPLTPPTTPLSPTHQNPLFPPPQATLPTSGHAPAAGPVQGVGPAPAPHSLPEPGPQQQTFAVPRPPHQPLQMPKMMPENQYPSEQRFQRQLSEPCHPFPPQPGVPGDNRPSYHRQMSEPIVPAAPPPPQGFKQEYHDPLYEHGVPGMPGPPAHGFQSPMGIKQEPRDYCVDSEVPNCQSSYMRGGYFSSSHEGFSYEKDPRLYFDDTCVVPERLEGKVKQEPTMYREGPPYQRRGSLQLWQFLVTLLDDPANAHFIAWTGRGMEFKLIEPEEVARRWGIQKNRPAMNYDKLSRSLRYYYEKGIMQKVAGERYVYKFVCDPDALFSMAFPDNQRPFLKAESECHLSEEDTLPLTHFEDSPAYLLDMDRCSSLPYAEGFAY
How it was run: as §1

HSF1 = HSF1 (Homo sapiens, UniProt Q00613 1-529); conditions: protein: recombinant; tags: N-terminal GST; chain copies: 3; dsDNA, one strand shown
Chain of HSF1 (Q00613 whole entry): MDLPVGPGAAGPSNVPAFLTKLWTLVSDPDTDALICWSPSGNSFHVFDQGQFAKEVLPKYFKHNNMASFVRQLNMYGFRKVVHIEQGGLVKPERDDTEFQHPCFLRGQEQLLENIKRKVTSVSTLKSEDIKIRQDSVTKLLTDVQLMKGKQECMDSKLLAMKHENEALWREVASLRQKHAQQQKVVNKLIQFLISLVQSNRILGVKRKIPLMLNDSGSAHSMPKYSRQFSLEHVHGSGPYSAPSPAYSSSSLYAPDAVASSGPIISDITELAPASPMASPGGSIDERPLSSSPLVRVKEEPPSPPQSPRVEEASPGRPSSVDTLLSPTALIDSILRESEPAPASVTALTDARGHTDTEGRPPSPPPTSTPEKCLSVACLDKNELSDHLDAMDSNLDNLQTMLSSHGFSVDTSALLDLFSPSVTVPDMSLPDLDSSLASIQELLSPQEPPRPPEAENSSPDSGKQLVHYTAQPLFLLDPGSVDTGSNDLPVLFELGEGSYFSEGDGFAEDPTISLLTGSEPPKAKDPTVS
How it was run: as §1

SPIC = molecular target: T2, SPIC (Homo sapiens, UniProt Q8N5J4 1-248); conditions: protein: recombinant; tags: N-terminal GST; dsDNA, one strand shown
T2 sequence: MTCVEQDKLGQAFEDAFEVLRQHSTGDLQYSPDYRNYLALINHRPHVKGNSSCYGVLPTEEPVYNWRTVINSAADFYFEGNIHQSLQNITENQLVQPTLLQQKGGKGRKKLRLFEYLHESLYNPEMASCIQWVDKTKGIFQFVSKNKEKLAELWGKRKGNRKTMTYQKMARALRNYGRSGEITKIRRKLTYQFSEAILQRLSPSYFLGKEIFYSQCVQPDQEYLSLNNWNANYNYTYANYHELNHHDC
How it was run: as §1

ELF4 = ELF4 (Homo sapiens, UniProt Q99607 1-663); conditions: protein: recombinant; tags: N-terminal GST; dsDNA, one strand shown
Chain of ELF4 (Q99607 whole entry): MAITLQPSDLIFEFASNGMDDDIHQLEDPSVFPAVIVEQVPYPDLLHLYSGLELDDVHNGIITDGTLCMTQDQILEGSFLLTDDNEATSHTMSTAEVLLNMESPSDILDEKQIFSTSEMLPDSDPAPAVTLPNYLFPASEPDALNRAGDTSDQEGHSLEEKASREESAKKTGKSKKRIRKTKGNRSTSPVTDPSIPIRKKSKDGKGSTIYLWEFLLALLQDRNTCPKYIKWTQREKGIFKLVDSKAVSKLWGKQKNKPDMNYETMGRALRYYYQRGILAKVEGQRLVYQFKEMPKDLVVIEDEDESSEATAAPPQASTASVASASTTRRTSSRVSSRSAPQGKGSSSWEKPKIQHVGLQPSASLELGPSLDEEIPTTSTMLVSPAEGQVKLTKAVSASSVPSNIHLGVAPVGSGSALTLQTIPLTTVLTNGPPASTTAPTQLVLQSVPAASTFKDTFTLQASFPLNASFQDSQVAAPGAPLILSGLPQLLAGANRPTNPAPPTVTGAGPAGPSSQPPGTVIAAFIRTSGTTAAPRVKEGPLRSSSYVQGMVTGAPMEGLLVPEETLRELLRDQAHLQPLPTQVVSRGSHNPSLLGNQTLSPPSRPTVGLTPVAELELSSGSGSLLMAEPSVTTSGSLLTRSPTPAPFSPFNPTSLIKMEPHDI
How it was run: as §1

ELK4 = molecular target: T3, ELK4 (Homo sapiens, UniProt P28324-2 1-405); conditions: protein: recombinant; tags: N-terminal GST; dsDNA, one strand shown
T3 sequence: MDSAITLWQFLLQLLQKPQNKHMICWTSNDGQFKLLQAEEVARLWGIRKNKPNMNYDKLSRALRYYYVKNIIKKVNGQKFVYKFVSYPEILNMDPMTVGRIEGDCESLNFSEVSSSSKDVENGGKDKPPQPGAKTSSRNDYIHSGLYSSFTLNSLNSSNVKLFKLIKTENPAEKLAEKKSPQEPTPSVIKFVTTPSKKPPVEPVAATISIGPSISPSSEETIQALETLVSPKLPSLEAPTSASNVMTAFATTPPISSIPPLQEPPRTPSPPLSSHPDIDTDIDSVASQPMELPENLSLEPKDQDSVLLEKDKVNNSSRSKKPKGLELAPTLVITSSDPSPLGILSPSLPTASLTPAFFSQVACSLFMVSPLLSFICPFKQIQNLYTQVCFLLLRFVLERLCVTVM
How it was run: as §1

ETV2 = molecular target: T4, ETV2 (Homo sapiens, UniProt O00321 1-342); conditions: protein: recombinant; tags: N-terminal GST; dsDNA, one strand shown
T4 sequence: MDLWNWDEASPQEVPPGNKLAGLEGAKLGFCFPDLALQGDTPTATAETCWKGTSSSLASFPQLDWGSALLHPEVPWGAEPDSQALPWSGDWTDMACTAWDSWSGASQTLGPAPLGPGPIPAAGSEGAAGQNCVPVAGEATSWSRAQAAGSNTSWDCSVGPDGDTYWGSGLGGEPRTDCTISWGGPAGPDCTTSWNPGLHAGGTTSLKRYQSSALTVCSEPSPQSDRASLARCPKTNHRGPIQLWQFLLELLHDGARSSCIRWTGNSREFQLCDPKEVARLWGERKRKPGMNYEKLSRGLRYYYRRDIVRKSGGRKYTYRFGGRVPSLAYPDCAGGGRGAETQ
How it was run: as §1

ELF3 = molecular target: T5, ELF3 (Homo sapiens, UniProt P78545 1-371); conditions: protein: recombinant; tags: N-terminal GST; dsDNA, one strand shown
T5 sequence: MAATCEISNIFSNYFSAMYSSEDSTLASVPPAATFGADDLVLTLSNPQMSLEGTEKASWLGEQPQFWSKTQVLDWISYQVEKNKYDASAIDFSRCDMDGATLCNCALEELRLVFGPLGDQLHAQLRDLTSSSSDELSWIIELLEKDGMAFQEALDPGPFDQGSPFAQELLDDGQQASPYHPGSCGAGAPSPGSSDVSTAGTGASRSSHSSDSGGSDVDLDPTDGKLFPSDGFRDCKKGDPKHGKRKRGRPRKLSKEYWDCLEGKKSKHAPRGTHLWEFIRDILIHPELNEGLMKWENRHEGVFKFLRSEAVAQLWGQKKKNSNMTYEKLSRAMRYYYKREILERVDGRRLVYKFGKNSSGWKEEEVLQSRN
How it was run: as §1

CRX = CRX (Homo sapiens, UniProt O43186 1-299); conditions: protein: recombinant; tags: N-terminal GST; dsDNA, one strand shown
Chain of CRX (O43186 whole entry): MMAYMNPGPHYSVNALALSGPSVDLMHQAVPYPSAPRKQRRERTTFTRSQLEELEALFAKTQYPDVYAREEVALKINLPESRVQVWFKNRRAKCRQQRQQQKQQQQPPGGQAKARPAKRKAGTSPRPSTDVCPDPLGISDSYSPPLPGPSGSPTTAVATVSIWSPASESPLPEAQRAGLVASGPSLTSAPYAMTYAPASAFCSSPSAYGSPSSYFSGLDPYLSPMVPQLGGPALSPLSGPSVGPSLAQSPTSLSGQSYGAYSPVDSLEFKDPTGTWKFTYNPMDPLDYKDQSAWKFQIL
How it was run: as §1

ETV1 = ETV1 (Homo sapiens, UniProt P50549 1-477); conditions: protein: recombinant; tags: N-terminal GST; dsDNA, one strand shown
Chain of ETV1 (P50549 whole entry): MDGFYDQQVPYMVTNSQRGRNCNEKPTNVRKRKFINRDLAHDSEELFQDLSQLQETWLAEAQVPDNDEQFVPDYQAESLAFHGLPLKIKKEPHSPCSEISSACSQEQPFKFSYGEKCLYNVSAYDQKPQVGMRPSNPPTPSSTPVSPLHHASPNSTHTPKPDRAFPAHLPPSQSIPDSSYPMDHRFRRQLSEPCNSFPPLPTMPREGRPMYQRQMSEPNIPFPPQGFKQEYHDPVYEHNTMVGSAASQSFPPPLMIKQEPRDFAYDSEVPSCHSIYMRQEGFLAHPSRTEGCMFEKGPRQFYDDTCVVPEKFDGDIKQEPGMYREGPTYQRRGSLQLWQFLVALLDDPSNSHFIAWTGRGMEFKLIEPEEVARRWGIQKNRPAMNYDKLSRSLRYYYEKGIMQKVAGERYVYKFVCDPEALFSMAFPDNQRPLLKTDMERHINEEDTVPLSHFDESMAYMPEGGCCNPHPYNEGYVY
How it was run: as §1

## CCGCAT
FEV
  binding signal: 1.49 fold enrichment (6-mer frequency, TF over GST control)
ETV5
  binding signal: 1.65 fold enrichment (6-mer frequency, TF over GST control)
HSF1
  binding signal: 1.13 fold enrichment (6-mer frequency, TF over GST control)
SPIC
  binding signal: 1.53 fold enrichment (6-mer frequency, TF over GST control)
ELF4
  binding signal: 1.62 fold enrichment (6-mer frequency, TF over GST control)
ELK4
  binding signal: 1.31 fold enrichment (6-mer frequency, TF over GST control)
ETV2
  binding signal: 1.52 fold enrichment (6-mer frequency, TF over GST control)
ELF3
  binding signal: 1.95 fold enrichment (6-mer frequency, TF over GST control)
CRX
  binding signal: 1.19 fold enrichment (6-mer frequency, TF over GST control)
ETV1
  binding signal: 1.59 fold enrichment (6-mer frequency, TF over GST control)
